Measured values published in PubChem BioAssay (NCATS).
Several values for one entry are separate records, joined by “and”; a condition that tells them apart may be missing. Equal entries are not always repeated. Records with an inconclusive call do not appear. A call without a number means that no potency is given here. Values without a mark were called inactive. Activity calls are given as the source filed them. Unless noted, the call rests on the fitted dose curve; in most records, active means well fitted curve in the direction sought with a large enough effect; inconclusive means small, poorly fitted or top-dose-only effect, or another doubt; inactive means no such curve, though single readings can be large; an effect the other way counts as inactive or inconclusive.

Legend:
[1] = molecular target: Cellular tumor antigen p53 (Homo sapiens) (UniProt P04637); test: Primary qHTS for small molecule compounds that upregulate eGFP-tagged delta133p53alpha (in N-terminal) cells. (AID 2060322); conditions: NCI-H358 eGFP-delta133p53alpha fluorescence, 24 h; activation: stronger effect = higher value; further: nearly all actives have a fitted effect of over 75% in size; further: potency means the concentration at half of the fitted maximal effect
How it was run: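 NCI-H358 cells pre-induced 24 h with 10 ng/ml doxycycline to express N-terminal eGFP-delta133p53alpha, then dosed 24 h at 37C without doxycycline; fixed, Hoechst-stained, GFP intensity by laser scanning cytometry, normalized to DMSO (0%) and 57.5 uM 5-azacytidine (100%).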

[2] = molecular target: Cellular tumor antigen p53 (Homo sapiens) (UniProt P04637); test: Primary qHTS for small molecule compounds that upregulate eGFP-tagged delta133p53alpha (in C-terminal) cells. (AID 2060324); conditions: NCI-H358 delta133p53alpha-eGFP (C-terminal tag), GFP fluorescence imaging, 24 h; series mostly up to 57.5 µM; further: potency means the concentration at half of the fitted maximal effect
How it was run: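 In this qHTS, GFP-tagged delta133p53alpha levels are measured in fixed NCI-H358 cells after 24 h compound exposure at 37 °C. The cells are pre-induced with 100 ng/ml doxycycline, and signal is normalized to DMSO-treated wells as 0%.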

[3] = molecular target: Aldehyde dehydrogenase, mitochondrial (Homo sapiens) (UniProt P05091); test: qHTS for Inhibitors of the Aldehyde Dehydrogenase Family (ALDH2) Validation screens (AID 2061302; active means well fitted inhibition curve with a large enough effect; title and protocol of this record describe different tests; further: potency means the concentration at half of the fitted maximal effect); conditions: ALDH inhibition qHTS; series mostly up to 42.6 µM
[4] = molecular target: Retinaldehyde dehydrogenase 3 (Homo sapiens) (UniProt P47895); test: qHTS for Inhibitors of the Aldehyde Dehydrogenase Family (ALDH1A3) Validation screen (AID 2061312); conditions: ALDH1A3 enzyme inhibition qHTS validation, fluorescence; series mostly up to 84.7 µM; further: nearly all actives have a fitted effect of over 45% in size
[5] = BET inhibitor-based combinations targeting novel dependencies in MECOM-rearranged (r) AML: SET-2 cell line (AID 2202231); conditions: SET-2 AML cells viability, CellTiter-Glo luminescence, 48 h; viability: stronger effect = lower value, concentration not given here; further: nearly all actives have a fitted effect of over 35% in size; further: potency means the concentration at half of the fitted maximal effect
How it was run: (§1)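 Cells were plated at 500 per well and exposed to an 11-point dose series of each drug for 48 hr. Viability was measured by CellTiter-Glo luminescence, normalized to DMSO and empty-well controls, and summarized as AUC and per-cell-line Z-AUC.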

[6] = BET inhibitor-based combinations targeting novel dependencies in MECOM-rearranged (r) AML: OCI-AML3 cell line (AID 2202232); conditions: CellTiter-Glo luminescence, 48 h; Potency: OCI-AML3 viability; series mostly up to 46 µM; further: nearly all actives have a fitted effect of over 35% in size; further: potency means the concentration at half of the fitted maximal effect
How it was run: as §1

[7] = BET inhibitor-based combinations targeting novel dependencies in MECOM-rearranged (r) AML: MV-4-11 cell line (AID 2202233); conditions: MV-4-11 AML viability, CellTiter-Glo luminescence, 48 h; series mostly up to 46 µM; further: nearly all actives have a fitted effect of over 45% in size; further: potency means the concentration at half of the fitted maximal effect
How it was run: (§2)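 Activity is given as area under the curve and as Z-AUC, mean-centred within each cell line. It comes from 11-point dose curves normalized to DMSO and empty wells. CellTiter-Glo luminescence was read after 48 hr drug exposure of 500 cells/well.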

[8] = BET inhibitor-based combinations targeting novel dependencies in MECOM-rearranged (r) AML: HNT-34 cell line (AID 2202234); conditions: HNT-34 AML viability, CellTiter-Glo luminescence, 48 h; series mostly up to 46 µM; further: nearly all actives have a fitted effect of over 35% in size; further: potency means the concentration at half of the fitted maximal effect
How it was run: as §2

[9] = BET inhibitor-based combinations targeting novel dependencies in MECOM-rearranged (r) AML: UCSD-AML1 cell line (AID 2202235); conditions: UCSD-AML1 AML cells viability, CellTiter-Glo, 48 h; series mostly up to 46 µM; further: nearly all actives have a fitted effect of over 40% in size; further: potency means the concentration at half of the fitted maximal effect
How it was run: as §2

[10] = BET inhibitor-based combinations targeting novel dependencies in MECOM-rearranged (r) AML: AML-191 cell line (AID 2202236; further: nearly all actives have a fitted effect of over 35% in size; further: potency means the concentration at half of the fitted maximal effect); conditions: AML-191 viability, CellTiter-Glo luminescence, 48 h; series mostly up to 46 µM
How it was run: as §1

[11] = BET inhibitor-based combinations targeting novel dependencies in MECOM-rearranged (r) AML: AML-194 cell line (AID 2202237; further: nearly all actives have a fitted effect of over 40% in size; further: potency means the concentration at half of the fitted maximal effect); conditions: AML-194 (MECOM-r AML) viability, CellTiter-Glo, 48 h; series mostly up to 46 µM
How it was run: as §1

[12] = molecular target: Retinaldehyde dehydrogenase 3 (Homo sapiens) (UniProt P47895); test: qHTS for Inhibitors of the Aldehyde Dehydrogenase Family (ALDH1A3) Primary screen (AID 2061315); conditions: ALDH inhibition qHTS; series mostly up to 56 µM
[13] = molecular target: Aldehyde dehydrogenase 1A1 (Homo sapiens) (UniProt P00352); test: qHTS for Inhibitors of the Aldehyde Dehydrogenase Family (ALDH1A1) Confirmatory screens (AID 2061316); conditions: ALDH inhibition qHTS; series mostly up to 47.3 µM; further: potency means the concentration at half of the fitted maximal effect; nearly all actives have a fitted effect of over 65% in size

Cellular tumor antigen p53 (Homo sapiens), sequence (P04637 whole entry, looked up): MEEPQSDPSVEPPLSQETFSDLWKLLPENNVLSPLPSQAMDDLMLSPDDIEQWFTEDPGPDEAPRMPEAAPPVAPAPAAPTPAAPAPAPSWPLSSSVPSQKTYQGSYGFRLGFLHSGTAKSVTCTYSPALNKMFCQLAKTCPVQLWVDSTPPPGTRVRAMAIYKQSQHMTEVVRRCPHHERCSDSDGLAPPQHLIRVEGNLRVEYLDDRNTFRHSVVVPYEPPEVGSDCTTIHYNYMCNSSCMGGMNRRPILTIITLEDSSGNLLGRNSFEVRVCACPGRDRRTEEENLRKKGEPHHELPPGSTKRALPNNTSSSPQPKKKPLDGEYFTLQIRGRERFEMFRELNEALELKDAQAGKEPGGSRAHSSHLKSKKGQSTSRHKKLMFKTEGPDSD

Compound	activation [1]	Potency [2]	Potency [3]	Potency [4]	viability [5]	Potency [6]	Potency [7]	Potency [8]	Potency [9]	Potency [10]	Potency [11]	Potency [5]	Potency [1]	Potency [12]	Potency [13]
CCOC(=O)C(C)(C)Oc1ccc(Cl)cc1	14.3% and -37.9% and -27.7%	inactive	inactive	inactive	112%	inactive	inactive	inactive	inactive	inactive	inactive				
CC/C(=C(\c1ccccc1)c1ccc(OCCN(C)C)cc1)c1ccccc1	-17.6% and -12.3% and -27%	inactive	inactive	inactive			15.2 µM (active)	15.2 µM (active)				12.1 µM (active)			
CCC(C)N(C)C(=O)c1cc2ccccc2c(-c2ccccc2Cl)n1 (centres undefined)	12.4% and -31.8%	inactive	inactive	inactive	102%	inactive	inactive	inactive		inactive	inactive				
Nc1ncnc2c1ncn2[C@@H]1O[C@H](CO)[C@@H](O)[C@H]1O	6.69% and -13%	inactive	inactive	inactive	126%	inactive	inactive	inactive	inactive	inactive	inactive				
Clc1ccc(C(c2ccccc2Cl)C(Cl)Cl)cc1 (centres undefined)	18.6% and -1.36% and 29.2%	inactive	inactive	inactive	70.3%	inactive			inactive		inactive				
Cc1cccc(-c2[nH]ncc2-c2ccc3ncccc3n2)n1	39.6% and -70.9%	inactive	inactive	inactive	105%	inactive	inactive	20.9 µM (active)		inactive	inactive				
CCCN(CCC)C(=O)C(CCC(=O)O)NC(=O)c1ccccc1 (centres undefined)	-4.18% and 0.787%	inactive	inactive	inactive	109%	inactive	inactive	inactive	inactive	inactive	inactive				
CNC[C@H](O)c1cccc(O)c1	-9.21% and 8.41% and -4.95%	inactive	inactive	inactive	112%	inactive		inactive	inactive		inactive				
CC(C(=O)O)c1cccc(C(=O)c2ccccc2)c1 (centres undefined)	8.47% and 8.5% and -11%	inactive	inactive	inactive	117%	inactive	inactive	inactive		inactive	inactive				
O=C(O)C1CCCN(CCC=C(c2ccccc2)c2ccccc2)C1 (centres undefined)	-10.3%	inactive	inactive	inactive	117%	inactive	inactive	inactive	inactive	inactive	inactive				
CCCc1c(OCCCOc2ccc(OCC(=O)O)cc2)ccc(C(C)=O)c1O	-13.9%	inactive	inactive	inactive	119%	inactive		inactive		inactive	inactive				
CN(C)c1nc(N(C)C)nc(N(C)C)n1	-31.8% and -1.51% and -37.1%	inactive	inactive	inactive	111%	inactive	inactive	inactive	inactive	inactive	inactive				
CCOC(=O)C(C)Oc1cccc2c(=O)n(CC(=O)Nc3ccc4c(c3)OCCO4)ccc12 (centres undefined)	-0.568% and 16.2%	inactive	inactive	inactive	114%	3.72 µM (active)	3.32 µM (active)			inactive	inactive				
NC(=O)c1cccc(N)c1	7.85%	inactive	inactive	inactive	120%		inactive	inactive	inactive	inactive	inactive				
CC(C)C[C@H](NC(=O)[C@@H](O)[C@H](N)Cc1ccccc1)C(=O)O	-10.8%	inactive	inactive	inactive	104%	inactive	inactive	inactive	inactive	inactive	inactive				
Cc1cnc(NC(=O)C2=C(O)c3ccccc3S(=O)(=O)N2C)s1	-27.7% and -26.4% and -6.82%	inactive	inactive	inactive	110% and 107% and 111%	inactive	inactive	inactive		inactive	inactive				

Compound	activation [1]	Potency [2]	Potency [3]	Potency [4]	viability [5]	Potency [6]	Potency [7]	Potency [8]	Potency [9]	Potency [10]	Potency [11]	Potency [5]	Potency [1]	Potency [12]	Potency [13]
Cc1ccc(C(=O)Nc2ccc(S(=O)(=O)O)c3cc(S(=O)(=O)O)cc(S(=O)(=O)O)c23)cc1NC(=O)c1cccc(NC(=O)Nc2cccc(C(=O)Nc3cc(C(=O)Nc4ccc(S(=O)(=O)O)c5cc(S(=O)(=O)O)cc(S(=O)(=O)O)c45)ccc3C)c2)c1	-19.3% and -10.7% and -18.3%	inactive	inactive	inactive	108%	inactive	inactive	inactive	inactive	inactive	inactive				
Nc1ncn([C@@H]2O[C@H](CO)[C@@H](O)[C@H]2O)c(=O)n1		21.3 µM (active)	inactive	inactive		5.9 µM (active)	3.32 µM (active)	4.68 µM (active)	4.68 µM (active)	5.25 µM (active)	16.6 µM (active)	1.05 µM (active)	1.69 µM (active)		
CN(C)C(=O)C(CCN1CCC(O)(c2ccc(Cl)cc2)CC1)(c1ccccc1)c1ccccc1	62.2% and -46.1%	inactive	inactive	inactive			20.9 µM (active)					14.8 µM (active)			
CCN(CC)CCNC(=O)c1c(C)[nH]c(/C=C2\C(=O)Nc3ccc(F)cc32)c1C		6.75 µM (active)	inactive	inactive		5.9 µM (active)	0.0468 µM (active)	1.86 µM (active)	3.72 µM (active)	3.72 µM (active)	4.68 µM (active)	16.6 µM (active)	4.9 µM (active) and 26.9 µM (active)		
CCCCS(=N)(=O)CCC(N)C(=O)O (centres undefined)	-49.8%	inactive	inactive	inactive	120%	9.59 µM (active)	21.5 µM (active)	inactive	inactive	inactive	inactive				
O=c1c(O)c(-c2ccc(O)cc2O)oc2cc(O)cc(O)c12	15.3% and -27.9%	inactive	inactive	inactive	122%	inactive	inactive	inactive		inactive	inactive				
NS(=O)(=O)c1cc2c(cc1Cl)NC=NS2(=O)=O	-10% and -6.71% and -22.3%	inactive	inactive	inactive	111%	inactive	inactive	inactive	inactive	inactive	inactive				
Clc1ccccc1C(c1ccccc1)(c1ccccc1)n1ccnc1	-9.6% and -24.2%	inactive	inactive	inactive		16.6 µM (active)	18.6 µM (active)	18.6 µM (active)		23.5 µM (active)		18.6 µM (active)			
COc1cccc(-c2cc(=O)c3ccccc3o2)c1N	10.5% and -44.6%	inactive	inactive	inactive	100%	5.25 µM (active)	20.9 µM (active)		inactive	14.8 µM (active)					
C[C@@H](c1ncncc1F)[C@](O)(Cn1cncn1)c1ccc(F)cc1F	-3.85% and -2.78%	inactive	inactive	inactive	105%	inactive	inactive	inactive	inactive	inactive	inactive				
CC(C)NCC(O)c1ccc(NS(C)(=O)=O)cc1 (centres undefined)	-72.6%	inactive	inactive	inactive	116%	inactive	inactive		inactive		inactive				
Oc1ccc2ccccc2c1SSc1c(O)ccc2ccccc12	-0.0951%	inactive	14.1 µM (active)	inactive		6.61 µM (active)	16.6 µM (active)		23.5 µM (active)	20.9 µM (active)	20.9 µM (active)				
CC[C@@]1(O)C(=O)OCc2c1cc1n(c2=O)Cc2cc3c(CN(C)C)c(O)ccc3nc2-1		6.75 µM (active)	inactive			0.0186 µM (active)	0.0118 µM (active)	0.0083 µM (active)	0.0166 µM (active)	0.0209 µM (active)		0.0372 µM (active)	24.6 µM (active) and 3.38 µM (active)	inactive	
CCN1CCCC1CNC(=O)c1cc(S(=O)(=O)CC)c(N)cc1OC (centres undefined)	-0.505% and -9.21% and -28.2%	inactive	inactive	inactive			inactive	inactive	inactive	inactive	inactive				
c1ccc([C@H]2CN3CCSC3=N2)cc1	15.3% and -0.374%	inactive	inactive	inactive	112%		inactive	inactive	inactive	inactive	inactive				
Cc1ccc(S(=O)(=O)N[C@@H](Cc2ccccc2)C(=O)CCl)cc1		26.9 µM (active)	inactive				13.2 µM (active)	13.2 µM (active)		20.9 µM (active)	23.5 µM (active)	18.6 µM (active)	24.3 µM (active)		0.565 µM (active)
